From PubChem BioAssay (NCATS) come the findings set out here.

A short description of experiment [1]: Validation screen for inhibitors of Lassa infection (AID 463096). Note: % is set by controls: 0 for no effect and ±100 for the full control effect.
Experiment [2] in a line: Inducers of the Endoplasmic Reticulum Stress Response (ERSR) in human glioma: Validation (AID 504836; active = well fitted curve in the direction sought with a large enough effect; an effect the other way counts as inactive or inconclusive; note: 0% is about no effect). The gist of the method:
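Stably transfected U87-MG glioma cells carrying a GRP78-based luciferase sensor; 16 h compound incubation. Luminescence end-point read 10 min after Bright-Glo addition at room temperature.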

The target in experiment [3] is Arylsulfatase A (Homo sapiens) (UniProt P15289). Put plainly: qHTS screen for enhancers of Arylsulfatase A (ASA1): LOPAC Validation Assay (AID 720538; active = well fitted curve in the direction sought with a large enough effect; an effect the other way counts as inactive or inconclusive; note: 0% is about no effect). The gist of the method: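 Read-out: fluorescence at Ex=525/Em=598 nm after 1N NaOH final stop. Patient fibroblasts carrying ASA-I179S had 48h compound exposure, then 14h room-temperature pNCS hydrolysis (0.5mM final) in lysis buffer. Signal increase = enhanced activity.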
Chain of Arylsulfatase A (Homo sapiens) (P15289 whole entry, looked up): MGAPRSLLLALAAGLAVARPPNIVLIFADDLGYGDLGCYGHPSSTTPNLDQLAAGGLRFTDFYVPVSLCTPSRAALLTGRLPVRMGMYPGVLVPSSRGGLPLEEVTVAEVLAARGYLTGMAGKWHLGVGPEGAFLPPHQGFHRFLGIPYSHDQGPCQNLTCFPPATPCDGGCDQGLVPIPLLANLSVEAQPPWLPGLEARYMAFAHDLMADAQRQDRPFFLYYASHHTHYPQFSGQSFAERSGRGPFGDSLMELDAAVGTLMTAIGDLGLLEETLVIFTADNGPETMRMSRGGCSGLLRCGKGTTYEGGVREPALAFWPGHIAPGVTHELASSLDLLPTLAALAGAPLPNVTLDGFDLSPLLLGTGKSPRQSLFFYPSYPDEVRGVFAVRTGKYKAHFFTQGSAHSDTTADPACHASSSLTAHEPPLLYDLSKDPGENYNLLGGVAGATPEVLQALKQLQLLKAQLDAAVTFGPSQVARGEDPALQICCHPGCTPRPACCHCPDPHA
Background: qHTS replaces the single test concentration by a dilution series.

The nature of experiment [4]: qHTS for Inhibitors of the Functional Ribonucleoprotein Complex (vRNP) of Lassa (LASV) Arenavirus: LASV Primary Screen - GLuc reporter signal (AID 1347082; calls by dose curve; tested in HEK293 reporter line; note: series mostly up to about 57 µM; % is set by controls: 0 for no effect and ±100 for the full control effect; nearly all actives have a fitted effect of over 60% in size).
Experiment [5] is described as follows: qHTS for Inhibitors of the Functional Ribonucleoprotein Complex (vRNP) of Lassa (LASV) Arenavirus: Viability assay - alamar blue signal for LASV Primary Screen (AID 1347083; calls by dose curve; tested in HEK293 reporter line; note: series mostly up to about 57 µM; % is set by controls: 0 for no effect and ±100 for the full control effect; nearly all actives have a fitted effect of over 80% in size).
Experiment [6] in a line: qHTS for Inhibitors of the Functional Ribonucleoprotein Complex (vRNP) of Lymphocytic Choriomeningitis Arenaviruses (LCMV): Viability assay - alamar blue signal for LCMV Primary Screen (AID 1347085; calls by dose curve; tested in HEK293 reporter line; note: series mostly up to about 57 µM; % is set by controls: 0 for no effect and ±100 for the full control effect; nearly all actives have a fitted effect of over 80% in size).
Experiment [7] deals with Nucleoprotein (Lymphocytic choriomeningitis virus (strain Armstrong)) (UniProt P09992). The experiment in a line: qHTS for Inhibitors of the Functional Ribonucleoprotein Complex (vRNP) of Lymphocytic Choriomeningitis Arenaviruses (LCMV): LCMV Primary Screen - GLuc reporter signal (AID 1347086). Note: series mostly up to about 57 µM; % is set by controls: 0 for no effect and ±100 for the full control effect; nearly all actives have a fitted effect of over 70% in size.
Chain of Nucleoprotein (Lymphocytic choriomeningitis virus (strain Armstrong)) (P09992 whole entry, looked up): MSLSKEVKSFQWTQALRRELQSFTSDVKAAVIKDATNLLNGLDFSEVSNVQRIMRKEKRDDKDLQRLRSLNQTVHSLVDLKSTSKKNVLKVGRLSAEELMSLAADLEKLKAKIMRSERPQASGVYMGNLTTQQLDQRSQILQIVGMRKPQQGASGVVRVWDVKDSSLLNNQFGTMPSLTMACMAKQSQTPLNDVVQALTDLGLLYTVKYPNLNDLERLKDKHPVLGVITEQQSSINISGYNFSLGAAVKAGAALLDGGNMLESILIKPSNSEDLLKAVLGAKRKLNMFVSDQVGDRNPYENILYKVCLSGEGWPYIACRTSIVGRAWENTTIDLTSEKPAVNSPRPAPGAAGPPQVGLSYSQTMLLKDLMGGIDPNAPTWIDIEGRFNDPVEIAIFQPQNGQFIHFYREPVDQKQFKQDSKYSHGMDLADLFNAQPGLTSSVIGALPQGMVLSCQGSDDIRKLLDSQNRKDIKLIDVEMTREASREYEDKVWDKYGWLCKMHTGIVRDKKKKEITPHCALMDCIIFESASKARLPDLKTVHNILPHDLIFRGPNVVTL
Experiment [8] addresses Alpha-galactosidase (Coffea arabica) (UniProt Q42656). The experiment in a line: Counterscreen for Glucocerebrosidase Inhibitors: qHTS Assay for Coffee Bean alpha-Galactosidase at pH 4.5 (AID 957; active = well fitted curve in the direction sought with a large enough effect; an effect the other way counts as inactive or inconclusive;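 note: series mostly up to about 77 µM; plate controls were enzyme alone for no effect and no enzyme for full effect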). An outline of the steps: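 Green coffee bean enzyme (2 nM final) was incubated with compounds (0.7 nM to 77 uM) and 4-methylumbelliferyl alpha-D-galactopyranoside (80 uM final) in 50 mM citric acid, 0.005% Tween-20, pH 4.5, 20 min at room temperature; AC50 from Hill fits.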
(The purpose of a counterscreen is to sort out artefacts and off-target activity.)

Experiment [9] shares this target. Put plainly: Counterscreen for Glucocerebrosidase Inhibitors: qHTS Assay for Coffee Bean alpha-Galactosidase at pH 5.9 (AID 998; active = well fitted curve in the direction sought with a large enough effect; an effect the other way counts as inactive or inconclusive;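 note: plate controls were uninhibited enzyme for no effect and no-enzyme basal signal for full effect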). The gist of the method: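 Green coffee bean enzyme (2 nM) with 4-methylumbelliferyl alpha-D-galactopyranoside (80 uM) in 50 mM citric acid, 0.005% Tween-20, pH 5.9, 20 min at room temperature; compounds 0.7 nM–77 uM. Stopped at pH 10, fluorescence Ex365/Em440; Hill-fit AC50.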

The target of experiment [10] is Voltage-gated inwardly rectifying potassium channel KCNH2 (Homo sapiens) (UniProt Q12809). The experiment in a line: qHTS Assay for Small Molecule Inhibitors of the Human hERG Channel Activity (AID 588834; active = well fitted curve in the direction sought with a large enough effect; an effect the other way counts as inactive or inconclusive;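 note: lower thallium flux fluorescence means stronger hERG block; nearly all actives have a fitted effect of over 50% in size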; note: potency is the fitted concentration of half-maximal effect). The gist of the method:
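Concentration-response qHTS measuring drop in thallium-sensitive dye signal. U2OS cells carrying BacMam hERG; compound exposure ~10 min, then stimulation buffer and 2 min read at 1 sec intervals.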

Experiment [11] has as its target Bile acid receptor (Homo sapiens) (UniProt Q96RI1). The experiment in a line: qHTS assay for small molecule agonists of farnesoid X receptor signaling (AID 588527).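 Note: series mostly up to about 77 µM; 0% = vehicle basal and 100% = reference agonist.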 The following applies: HEK293T FXR-UAS-bla, beta-lactamase ratio, 16 h; activation: stronger effect = higher value. An outline of the steps:
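FXR-UAS-bla HEK293T, 10% dialyzed FBS; cpds up to 92 uM titration, 16 h 37 C; CCF4 dye 2 h RT; fluorescence. Normalized to chenodeoxycholic acid 100 uM (100%) and DMSO (0%); Hill fit gives EC50, efficacy.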

Experiment [12] addresses Ubiquitin carboxyl-terminal hydrolase 1 (Homo sapiens) (UniProt O94782). The experiment in a line: Inhibitors of USP1/UAF1: Pilot qHTS (AID 504865; active = well fitted curve in the direction sought with a large enough effect; an effect the other way counts as inactive or inconclusive;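 note: rhodamine fluorescence freed from ubiquitin-rhodamine substrate followed over time; top concentration of the series differs between compounds; % is set by controls: 0 for no effect and ±100 for the full control effect; nearly all actives have a fitted effect of over 35% in size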). An outline of the steps: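 1nM USP1/UAF1 + cpd, 15 min RT; start w/ Ub-Rho 150nM final; kinetic FL 480/540 nm, 6 reads q60 s. Buffer 50mM HEPES pH 7.8, 0.5mM EDTA, 1mM TCEP, 0.01% Tween-20, 0.1 mg/ml BSA.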

Values without a mark were called inactive. Results filed as inconclusive are left out. Activity calls are given as the source filed them. Unless noted, calls come from the whole dose curve.

Chain of Alpha-galactosidase (Coffea arabica) (Q42656 whole entry, looked up): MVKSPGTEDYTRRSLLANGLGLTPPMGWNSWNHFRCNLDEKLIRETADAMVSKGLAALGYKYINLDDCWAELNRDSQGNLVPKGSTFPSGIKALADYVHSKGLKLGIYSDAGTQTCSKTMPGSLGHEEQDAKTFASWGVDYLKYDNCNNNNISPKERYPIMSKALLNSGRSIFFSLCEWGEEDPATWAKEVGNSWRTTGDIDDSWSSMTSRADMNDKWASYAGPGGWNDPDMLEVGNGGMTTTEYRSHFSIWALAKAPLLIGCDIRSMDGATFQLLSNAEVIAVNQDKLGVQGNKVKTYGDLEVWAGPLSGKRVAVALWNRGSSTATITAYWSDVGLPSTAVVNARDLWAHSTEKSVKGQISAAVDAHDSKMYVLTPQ
Chain of Voltage-gated inwardly rectifying potassium channel KCNH2 (Homo sapiens) (Q12809 whole entry, looked up): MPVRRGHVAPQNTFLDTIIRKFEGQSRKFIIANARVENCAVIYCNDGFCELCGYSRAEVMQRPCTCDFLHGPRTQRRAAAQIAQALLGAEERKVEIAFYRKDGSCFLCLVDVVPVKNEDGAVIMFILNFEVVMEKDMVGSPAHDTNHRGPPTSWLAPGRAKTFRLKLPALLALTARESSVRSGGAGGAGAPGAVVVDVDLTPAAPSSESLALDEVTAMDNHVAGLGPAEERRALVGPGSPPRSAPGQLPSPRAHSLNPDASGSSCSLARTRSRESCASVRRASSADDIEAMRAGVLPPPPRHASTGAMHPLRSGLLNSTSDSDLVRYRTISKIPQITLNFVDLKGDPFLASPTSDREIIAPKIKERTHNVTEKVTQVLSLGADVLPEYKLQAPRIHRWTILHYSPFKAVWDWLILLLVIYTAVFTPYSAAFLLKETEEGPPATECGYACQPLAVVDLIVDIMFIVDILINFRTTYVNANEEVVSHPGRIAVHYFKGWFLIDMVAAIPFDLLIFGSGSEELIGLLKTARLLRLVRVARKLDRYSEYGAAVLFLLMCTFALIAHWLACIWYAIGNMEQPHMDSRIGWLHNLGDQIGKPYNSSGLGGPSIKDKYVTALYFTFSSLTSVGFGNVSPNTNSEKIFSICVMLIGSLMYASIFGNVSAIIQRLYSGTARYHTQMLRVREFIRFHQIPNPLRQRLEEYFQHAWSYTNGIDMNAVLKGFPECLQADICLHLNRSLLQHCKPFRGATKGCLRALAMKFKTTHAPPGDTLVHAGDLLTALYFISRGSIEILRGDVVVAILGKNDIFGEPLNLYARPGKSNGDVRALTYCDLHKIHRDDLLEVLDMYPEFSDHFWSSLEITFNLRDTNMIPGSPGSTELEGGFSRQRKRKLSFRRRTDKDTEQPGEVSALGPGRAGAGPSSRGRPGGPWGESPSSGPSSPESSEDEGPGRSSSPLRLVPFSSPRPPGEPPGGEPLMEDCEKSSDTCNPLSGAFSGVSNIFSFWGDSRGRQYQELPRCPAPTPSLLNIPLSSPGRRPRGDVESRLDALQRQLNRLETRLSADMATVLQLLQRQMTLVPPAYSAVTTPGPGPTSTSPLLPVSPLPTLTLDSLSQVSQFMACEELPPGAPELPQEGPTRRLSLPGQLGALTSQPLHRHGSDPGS
Chain of Ubiquitin carboxyl-terminal hydrolase 1 (Homo sapiens) (O94782 whole entry, looked up): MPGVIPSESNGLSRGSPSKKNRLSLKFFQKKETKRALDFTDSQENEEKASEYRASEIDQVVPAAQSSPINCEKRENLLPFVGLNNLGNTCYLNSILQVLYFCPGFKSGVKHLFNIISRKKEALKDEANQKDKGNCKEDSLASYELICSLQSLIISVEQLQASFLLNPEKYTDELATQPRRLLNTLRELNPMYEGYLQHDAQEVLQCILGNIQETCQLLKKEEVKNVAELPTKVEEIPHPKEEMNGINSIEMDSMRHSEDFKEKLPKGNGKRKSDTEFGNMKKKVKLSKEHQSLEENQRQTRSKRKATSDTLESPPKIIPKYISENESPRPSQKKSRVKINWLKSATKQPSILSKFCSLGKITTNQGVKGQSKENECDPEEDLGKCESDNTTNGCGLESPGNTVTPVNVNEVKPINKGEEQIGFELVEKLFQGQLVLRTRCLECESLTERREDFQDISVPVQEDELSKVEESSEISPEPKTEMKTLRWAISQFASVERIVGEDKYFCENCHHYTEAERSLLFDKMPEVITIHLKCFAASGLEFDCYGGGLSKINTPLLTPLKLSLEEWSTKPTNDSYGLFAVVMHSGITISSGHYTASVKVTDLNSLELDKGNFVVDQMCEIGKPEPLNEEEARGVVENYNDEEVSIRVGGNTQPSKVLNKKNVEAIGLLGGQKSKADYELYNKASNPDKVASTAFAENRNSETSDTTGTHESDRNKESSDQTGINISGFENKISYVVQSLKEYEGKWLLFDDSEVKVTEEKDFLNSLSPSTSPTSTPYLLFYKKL
Chain of Bile acid receptor (Homo sapiens) (Q96RI1 whole entry, looked up): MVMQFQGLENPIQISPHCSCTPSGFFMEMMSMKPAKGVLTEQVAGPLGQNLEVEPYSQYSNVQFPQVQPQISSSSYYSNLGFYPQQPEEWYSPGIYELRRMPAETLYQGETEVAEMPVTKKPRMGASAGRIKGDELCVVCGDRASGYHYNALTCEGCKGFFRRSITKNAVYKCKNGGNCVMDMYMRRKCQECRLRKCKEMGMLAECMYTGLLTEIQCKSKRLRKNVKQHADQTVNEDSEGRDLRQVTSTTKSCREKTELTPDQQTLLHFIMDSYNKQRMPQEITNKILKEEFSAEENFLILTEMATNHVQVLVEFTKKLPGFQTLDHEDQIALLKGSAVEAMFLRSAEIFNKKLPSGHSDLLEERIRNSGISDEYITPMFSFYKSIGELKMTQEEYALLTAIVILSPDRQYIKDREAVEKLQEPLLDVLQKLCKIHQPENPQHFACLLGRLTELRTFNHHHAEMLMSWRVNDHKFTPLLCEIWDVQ

Take `CC(=O)[C@H]1CCC2C3CC=C4C[C@@H](OS(=O)(=O)O)CC[C@]4(C)C3CC[C@@]21C` (stereo not given in full): the Potency entry in experiment [1], in experiment [3], in [4], in experiment [5], in experiment [6] and in experiment [7] was “inactive” throughout. Further, the molecule was called inactive in [2].

For `N=C(N)c1ccccc1`, the outcome in experiment [8], in experiment [9] and in experiment [2] was inactive. Besides, the Potency result in experiment [1], in experiment [10], in experiment [4], in [5], in experiment [6] and in experiment [7] was “inactive” throughout.

For the molecule `COC(=O)[C@H](NC(=O)c1cc(-c2ccccc2)nc2ccccc12)c1ccccc1`, the molecule was classed as inactive in experiment [8], in experiment [9] and in experiment [2]. Moreover, the Potency result in experiment [1], in experiment [4], in experiment [5], in [6] and in experiment [7] was “inactive” each time.

As to `NC1CCN(O)C1=O` (stereo not given), the Potency entry in experiment [1], in [4], in [5], in [6] and in [7] was “inactive” throughout. For the same molecule, the result in [2] was inactive.

With `N[C@H]1CONC1=O`, the Potency entry in [1], in experiment [4], in experiment [5], in [6] and in experiment [7] was “inactive” in each case. In addition, in experiment [2], the result was inactive.

Regarding `C[C@@H](NCCc1ccc(O)cc1)[C@@H](O)c1ccc(O)cc1`, the Potency entry in experiment [1], in [4], in experiment [5], in experiment [6] and in experiment [7] was “inactive” throughout. In addition, the outcome in experiment [2] was inactive. Besides, the Potency in [10] was 7.94 µM (active).

`C#CCN1C(C)=C(C(=O)OC)C(c2cccc([N+](=O)[O-])c2)C(C(=O)OCC)=C1C` (stereo not given): the Potency result in [1], in experiment [4], in [5], in [6] and in experiment [7] was “inactive” in each case. Also, the outcome in experiment [2] was inactive.

For `COCc1nc2c([nH]1)c(=O)n(C)c(=O)n2CC(C)C`, the outcome in [8], in experiment [9] and in experiment [2] was inactive. Besides, the Potency result in experiment [1], in experiment [4], in [5], in experiment [6] and in [7] was “inactive” throughout.

As for `CCCN(CCc1ccccc1)C1CCc2c(O)cccc2C1` (stereo not given), the Potency result in experiment [1], in experiment [4], in [5], in [6] and in [7] was “inactive” each time. For the same molecule, in [2], the outcome was inactive.

On to `NCCNS(=O)(=O)c1cccc2c(Cl)cccc12`, for which the molecule was called inactive in experiment [8], in experiment [9] and in experiment [2]. Moreover, the Potency entry in experiment [1], in experiment [4], in experiment [5], in [6] and in experiment [7] was “inactive” throughout.

In the case of `Oc1cc2c(cc1O)CN(C(=S)NCCc1ccc(Cl)cc1)CCC2`, the call in experiment [8], in experiment [9] and in experiment [2] was inactive. In addition, the Potency entry in experiment [1], in experiment [4], in experiment [5], in experiment [6] and in experiment [7] was “inactive” each time.

Consider `NCCCCN`, for which the result in experiment [8], in [9] and in [2] was inactive. Moreover, the Potency entry in experiment [1], in [4], in experiment [5], in experiment [6] and in experiment [7] was “inactive” each time.

Regarding `CCCCCCCCCCCCCCSCC(=O)O`, the outcome in [8], in experiment [9] and in experiment [2] was inactive. The Potency result in experiment [1], in experiment [4], in experiment [5], in experiment [6] and in [7] was “inactive” each time. Also, in experiment [11], the activation was 0.99%.

Consider `COc1cc(C(O)C(=O)O)ccc1O` (stereo not given), for which the Potency result in experiment [1], in [4], in experiment [5], in [6] and in experiment [7] was “inactive” each time. Besides, the call in [2] was inactive.

As to `COC(=O)[C@H]1[C@H]2C[C@H]3c4[nH]c5ccccc5c4CCN3C[C@H]2CC[C@@H]1O`, the Potency result in [1], in experiment [4], in experiment [5], in experiment [6] and in [7] was “inactive” each time. Also, the result in [2] was inactive.

`CC1=C(C(=O)O)N2C(=O)[C@@H](NC(=O)C(N)C3=CCC=CC3)[C@H]2SC1` (stereo not given in full): the Potency entry in [1], in [4], in experiment [5], in experiment [6] and in experiment [7] was “inactive” each time. For the same molecule, the molecule was classed as inactive in experiment [2].

As to `CC(=O)N[C@H](C(=O)O)C(C)(C)SN=O`, the Potency result in experiment [1], in [4], in [5], in experiment [6] and in [7] was “inactive” throughout. In addition, the call in experiment [2] was inactive.

For the molecule `CC1=C(C(=O)O)N2C(=O)[C@@H](NC(=O)C(N)c3ccccc3)[C@H]2SC1` (stereo not given in full), the Potency entry in [1], in experiment [4], in experiment [5], in experiment [6] and in experiment [7] was “inactive” throughout. Besides, in experiment [2], the molecule was classed as inactive.

For `CC(=O)/C(C)=N/O`, the Potency result in experiment [1], in experiment [4], in experiment [5], in [6] and in [7] was “inactive” in each case. Besides, the result in experiment [2] was inactive.

Regarding `COc1cc(CC(=O)O)ccc1O`, the outcome in experiment [8], in experiment [9] and in [2] was inactive. The Potency result in experiment [1], in experiment [4], in experiment [5], in [6] and in [7] was “inactive” each time.

As for `NC(CCCP(=O)(O)O)C(=O)O` (stereo not given), the Potency entry in [1], in experiment [12], in experiment [4], in experiment [5], in experiment [6] and in experiment [7] was “inactive” throughout. The molecule was classed as inactive in [2].

For `O=c1[nH]c(=O)c2nc3ccccc3nc2[nH]1`, the call in experiment [8], in [9] and in experiment [2] was inactive. For the same molecule, the Potency entry in experiment [1], in experiment [4], in experiment [5], in experiment [6] and in experiment [7] was “inactive” each time.

Take `O=C(O)C1=CCCNC1`: the outcome in [8], in [9] and in experiment [2] was inactive. Further, the Potency result in experiment [1], in [4], in experiment [5], in [6] and in experiment [7] was “inactive” throughout.

Turning to `COc1ccc(-c2ccc(N)[n+](CCCC(=O)O)n2)cc1`, the molecule was called inactive in experiment [8], in experiment [9] and in experiment [2]. Moreover, the Potency result in experiment [1], in experiment [4], in [5], in experiment [6] and in [7] was “inactive” throughout.

With `O=[N+]([O-])c1cccc2c(Br)[nH]nc12`, the call in experiment [8], in [9] and in experiment [2] was inactive. The Potency entry in experiment [1], in experiment [4], in experiment [5], in [6] and in experiment [7] was “inactive” throughout.

`CCCN(CC1CC1)c1nc(C)nc(Nc2c(Cl)cc(Cl)cc2Cl)c1Cl`: the outcome in experiment [8], in experiment [9] and in experiment [2] was inactive. The Potency result in [1], in experiment [4], in experiment [5], in [6] and in [7] was “inactive” in each case.

`NC(=O)C(=O)O`: the outcome in experiment [8], in experiment [9] and in experiment [2] was inactive. Further, the Potency entry in experiment [1], in [4], in experiment [5], in [6] and in experiment [7] was “inactive” each time.
